Source: PubChem BioAssay (NCATS)
Where “and” joins values, the source holds several entries; their conditions need not be identical. Equal values may be shown once. Results filed as inconclusive are left out. Calls of active or inactive are those of the source. Unless noted, the call rests on the fitted dose curve; in most records, active means well fitted curve in either direction with a large enough effect (not every such curve was filed as active); inconclusive means small, poorly fitted or top-dose-only effect, or another doubt; inactive means flat fitted curve, though single readings scatter.

Assays:
[1] = AP1 Signaling Pathway (AID 357); details: ME-180 AP-1-bla reporter, EGF-induced, beta-lactamase ratio, 5 h; at 17.2 µM (top of the series);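 further: ME-180 reporter cells stimulated with EGF at its EC50 level; on the % scale 0 is the no-effect control and ±100 the full control effect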
How it was run: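 A ratiometric CCF4 readout (405 nm excitation; 460 and 530 nm emission) quantified AP-1-driven beta-lactamase in ME-180 cells after 5 h with compound and EC50 EGF; AC50 values were derived for activators and inhibitors.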

[2] = NFAT Signaling Pathway (AID 444); details: Jurkat NFAT-bla M1, carbachol, beta-lactamase ratio, 5 h; at 17.2 µM (top of the series);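 further: carbachol stimulus at about its EC50 of 1 µM final; on the % scale 0 is the no-effect control and ±100 the full control effect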
How it was run: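 Read-out: CCF4 FRET ratio (460 nm/530 nm) after 1 h RT dye loading, used for %activity and AC50 from titration series. Cells: Jurkat NFAT-β-lactamase/M1 line, treated with compound plus 1 uM carbachol for 5 h, 37 °C.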

[3] = Stat Signaling Pathway (AID 446); details: ME-180 (cervical carcinoma) SIE beta-lactamase reporter, IL-6 stimulated, 5 h; at 17.2 µM (top of the series);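 further: ME-180 cervical cancer cells given 40 pM IL-6 alongside compound; SIE-controlled beta-lactamase reporter measured as 460/530 nm FRET emission ratio; on the % scale 0 is the no-effect control and ±100 the full control effect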
How it was run: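 IL-6/STAT signaling read in ME-180 cells via an SIE beta-lactamase reporter. Stimulus was 40 pM IL-6 (its AC50) for 5 hrs, so both activation and inhibition register.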

[4] = target: Glucocorticoid receptor (Homo sapiens) (UniProt P04150); experiment: GR-GFP Redistribution (AID 450;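 active means compounds whose dose series gives a full or clear partial fitted curve of increased nuclear translocation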; further: potency means the concentration at half of the fitted maximal effect); details: U2OS GR-GFP nuclear translocation, laser cytometry, 2 h
[5] = target: Cytochrome P450 1A2 (Homo sapiens) (UniProt P05177); experiment: p450-cyp1a2 (AID 410; calls by dose curve; further: potency means the concentration at half of the fitted maximal effect;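 on activity change, negative = inhibition: -100% = full effect of reference inhibitor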); details: recombinant CYP1A2, luciferin-ME demethylation, luminescence; series mostly up to 25.6 µM
How it was run: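 Inhibition was calculated relative to 57 uM furafylline (full inhibition). The reaction used human CYP1A2 at 20nM with Luciferin-ME at its Km, 100uM, driven by an NADPH-regenerating system for 60 min at room temperature.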

[6] = target: Mitogen-activated protein kinase 10 (Mus musculus) (UniProt Q61831); experiment: JNK3 AlphaScreen Assay (AID 530); details: JNK3 lysate, c-Jun phosphorylation; series mostly up to 25.6 µM;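 further: kinase came from lysate of stimulated human HepG2 cells; signal reports phosphorylation of biotinylated GST-cJun 1-79 at Ser73 with 10 µM ATP; on the % scale 0 is the no-effect control and ±100 the full control effect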
How it was run: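 Room-temperature AlphaScreen kinase assay; pre-activated HepG2 lysate as JNK3 source, biotin-GST-cJun(1-79) substrate, 10 uM ATP, compound 15 min preincubation.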

[7] = target: Glucocorticoid receptor (Homo sapiens) (UniProt P04150); experiment: GR-EFC Redistribution (AID 451; calls by dose curve; further: potency means the concentration at half of the fitted maximal effect); details: CHO-K1 GR-EFC translocation, beta-gal luminescence, 2 h
How it was run: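 Translocation of GR-ED fusion to nuclear EA restores b-gal, read by luminescence after 1 h room-temperature detection. Engineered CHO-K1 biosensor cells, 1,000/well, exposed 2 h at 37 C to titrations up to 46 uM final.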

[8] = Cell Viability - BJ (AID 421; calls by dose curve;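 further: potency means the concentration at half of the fitted maximal effect; cells exposed to compound for 40 hours at 37 °C before readout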); details: BJ fibroblast viability, qHTS
How it was run: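 Quantitative HTS: ATP depletion in BJ cells after 40 hr compound exposure in complete culture medium, detected with CellTiter-Glo; AC50 from standard Hill fits.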

[9] = Cell Viability - Hek293 (AID 427;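 active means compounds whose dose-response curve shows a full or clear partial loss of cell viability, called from curve shape rather than a numeric limit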;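 further: potency means the concentration at half of the fitted maximal effect; cells exposed to compound for 40 hours at 37 °C before reading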); details: qHTS
How it was run: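 AC50 values derive from Hill-modelled concentration-response of ATP-based luminescence, normalized between DMSO-only and 100 uM tamoxifen controls. Cells were exposed in complete culture medium for 40 hr at 37 °C before detection.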

[10] = Cell Viability - HepG2 (AID 433; calls by dose curve;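 further: potency means the concentration at half of the fitted maximal effect; potency for ATP loss meaning cytotoxicity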); details: qHTS
How it was run: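 In this qHTS format, a 40 h, 37 °C compound incubation of HepG2 cells in complete medium precedes a 20 min CellTiter-Glo step at room temperature. Tamoxifen and doxorubicin serve as positive controls; Hill-equation fits yield AC50.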

[11] = Cell Viability - MRC5 (AID 434; calls by dose curve;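 further: potency means the concentration at half of the fitted maximal effect; potency reflects cytotoxicity seen as loss of intracellular ATP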); details: MRC5 lung fibroblast viability, qHTS
How it was run: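 qHTS cytotoxicity in human lung fibroblast MRC5 cells; 40 hr treatment, 37 °C; cellular ATP by luciferase luminescence; DMSO = 0%, 100 uM tamoxifen = 100% inhibition; Hill-fit AC50.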

[12] = Cell Viability - SK-N-SH (AID 435; calls by dose curve;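 further: potency means the concentration at half of the fitted maximal effect; compound exposure lasted 40 h at 37 °C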); details: SK-N-SH neuroblastoma cell viability qHTS
How it was run: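 Human neuroblastoma line, 40 h exposure at 37 °C, ATP quantified via luciferase luminescence; DMSO and 100 uM tamoxifen define 0 and 100% inhibition for AC50 fitting.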

[13] = Cell Viability - N2a (AID 540; active means well fitted curve in the direction sought with a large enough effect; an effect the other way counts as inactive or inconclusive;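 further: plate controls were DMSO alone for no effect and tamoxifen control for full effect; nearly all actives have a fitted effect of over 45% in size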); details: N2a mouse neuroblastoma cell viability; activity change, negative = cytotoxicity: at 92.2 µM (top of the series)
How it was run: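 First, 1500 N2a cells per well incubate 5 hr at 37 °C; next, compounds are added and incubated 40 hr at 37 °C; finally CellTiter-Glo is added and luminescence read after 20 min, with AC50 derived by Hill modeling.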

[14] = Cell Viability - HUV-EC-C (AID 542; active means well fitted curve in the direction sought with a large enough effect; an effect the other way counts as inactive or inconclusive; further: on the % scale 0 is the no-effect control and ±100 the full control effect; nearly all actives have a fitted effect of over 35% in size); details: HUV-EC-C endothelial cell viability, qHTS; series mostly up to 92.2 µM
How it was run: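 Decrease in cellular ATP, quantified by luciferase luminescence, reflects toxicity in normal human vascular endothelial HUV-EC-C cells given compound for 40 hr in complete culture medium. Values are AC50s from concentration-response curves.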

[15] = Cell Viability - H-4-II-E (AID 543; active means well fitted curve in the direction sought with a large enough effect; an effect the other way counts as inactive or inconclusive; further: nearly all actives have a fitted effect of over 35% in size; further: potency means the concentration at half of the fitted maximal effect); details: H-4-II-E rat hepatoma viability; series mostly up to 92.2 µM
How it was run: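 Here, cytotoxicity is measured in the rat hepatoma line H-4-II-E as loss of intracellular ATP after 40 hr compound treatment, detected by luciferase luminescence.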

[16] = Cell Viability - Renal Proximal Tubule (AID 545; active means well fitted curve in the direction sought with a large enough effect; an effect the other way counts as inactive or inconclusive;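 further: 0% = DMSO only and -100% = 100 µM tamoxifen; nearly all actives have a fitted effect of over 40% in size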); details: renal proximal tubule cells viability, primary cells of rat origin; activity change, negative = cytotoxicity: at 91.7 µM (top of the series)
How it was run: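 In this qHTS format, normal rat kidney-derived proximal tubule cells in complete culture medium receive compound titrations, then sit 40 hours at 37 °C before luciferase-based ATP quantitation; potency is reported as AC50 from concentration-response curves.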

[17] = Cell Viability - NIH 3T3 (AID 541; active means well fitted curve in the direction sought with a large enough effect; an effect the other way counts as inactive or inconclusive;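 further: plate controls were DMSO alone for no effect and tamoxifen positive control for full effect; nearly all actives have a fitted effect of over 25% in size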); details: NIH 3T3 cell viability, qHTS; activity change, negative = cytotoxicity: at 92.2 µM (top of the series)
How it was run: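 AC50 values reflect concentration-dependent loss of intracellular ATP in NIH 3T3 cells after 40 hr treatment in complete culture medium, quantified by luciferase-based luminescence.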

[18] = Cell Viability - Jurkat (AID 426;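 active means dose-dependent loss of cell ATP signal giving a full or clear fitted curve, ranked by lower potency value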; further: potency means the concentration at half of the fitted maximal effect); details: qHTS
How it was run: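 Seed 5000 Jurkat E6-1 cells/well; add compound; incubate 40 hr at 37 °C; add CellTiter-Glo; wait 20 min at room temperature; read luminescence. Fit concentration-response with Hill equation for AC50.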

[19] = Cell Viability - SH-SY5Y (AID 544; active means well fitted curve in the direction sought with a large enough effect; an effect the other way counts as inactive or inconclusive; further: nearly all actives have a fitted effect of over 55% in size; further: potency means the concentration at half of the fitted maximal effect;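 on viability change, negative = cytotoxic: 0% = DMSO alone and -100% = 100 µM tamoxifen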); details: SH-SY5Y neuroblastoma cell viability; viability change, negative = cytotoxic: at 92.2 µM (top of the series)
How it was run: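 Cytotoxicity is scored as a concentration-dependent fall in intracellular ATP in human SH-SY5Y cells treated 40 hr in complete culture medium. Potency is expressed as AC50 from a Hill equation fit.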

Cytochrome P450 1A2 (Homo sapiens), sequence (P05177 whole entry, looked up): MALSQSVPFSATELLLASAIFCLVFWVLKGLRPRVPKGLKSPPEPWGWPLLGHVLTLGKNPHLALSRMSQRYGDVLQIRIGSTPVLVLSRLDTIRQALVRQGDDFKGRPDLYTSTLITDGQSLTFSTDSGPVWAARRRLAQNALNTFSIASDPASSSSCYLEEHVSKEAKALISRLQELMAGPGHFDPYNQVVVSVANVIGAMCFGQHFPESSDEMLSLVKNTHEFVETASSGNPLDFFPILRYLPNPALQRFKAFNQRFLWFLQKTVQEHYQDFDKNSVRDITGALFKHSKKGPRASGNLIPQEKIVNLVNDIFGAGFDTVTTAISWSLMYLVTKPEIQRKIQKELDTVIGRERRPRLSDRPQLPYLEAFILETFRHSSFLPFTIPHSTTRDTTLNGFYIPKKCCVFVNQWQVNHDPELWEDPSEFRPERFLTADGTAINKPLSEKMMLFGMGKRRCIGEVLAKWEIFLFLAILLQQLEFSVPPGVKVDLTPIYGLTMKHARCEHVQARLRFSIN
Glucocorticoid receptor (Homo sapiens), sequence (P04150 whole entry, looked up, the tested form may be a part): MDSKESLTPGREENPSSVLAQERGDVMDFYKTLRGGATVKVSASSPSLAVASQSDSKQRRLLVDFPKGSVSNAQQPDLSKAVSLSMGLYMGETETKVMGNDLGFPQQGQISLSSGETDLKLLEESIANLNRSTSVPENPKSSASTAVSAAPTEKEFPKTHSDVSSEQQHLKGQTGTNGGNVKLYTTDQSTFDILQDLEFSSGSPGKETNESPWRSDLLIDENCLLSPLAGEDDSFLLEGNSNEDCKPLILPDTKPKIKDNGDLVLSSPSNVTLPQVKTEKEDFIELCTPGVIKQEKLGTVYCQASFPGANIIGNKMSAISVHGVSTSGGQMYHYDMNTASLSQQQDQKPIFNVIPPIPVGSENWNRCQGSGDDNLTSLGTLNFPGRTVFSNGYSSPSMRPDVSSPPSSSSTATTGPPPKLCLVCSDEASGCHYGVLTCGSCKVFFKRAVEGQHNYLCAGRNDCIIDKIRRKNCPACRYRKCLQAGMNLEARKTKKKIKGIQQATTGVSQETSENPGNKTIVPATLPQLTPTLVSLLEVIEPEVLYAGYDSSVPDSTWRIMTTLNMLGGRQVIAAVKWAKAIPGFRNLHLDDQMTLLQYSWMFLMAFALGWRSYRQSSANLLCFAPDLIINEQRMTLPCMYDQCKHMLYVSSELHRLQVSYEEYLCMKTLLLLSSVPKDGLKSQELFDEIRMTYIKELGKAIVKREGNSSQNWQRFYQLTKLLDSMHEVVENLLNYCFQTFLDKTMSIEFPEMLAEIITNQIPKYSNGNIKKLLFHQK

C[C@H]1C[C@H]2[C@@H]3CCC4=CC(=O)C=C[C@]4(C)[C@@]3(Cl)[C@@H](O)C[C@]2(C)[C@@]1(O)C(=O)CO
inactive: activity change, negative = inhibition [1] -9.37% | activity change, negative = inhibition [2] -6.95% | activity, negative = inhibition [3] -1.29%

C[C@]12CC[C@H]3[C@@H](CCC4=CC(=O)CC[C@@]43C)[C@@H]1CC[C@@H]2C(=O)CO
active: Potency [4] 0.0356 µM
inactive: activity change, negative = inhibition [1] 12.4% | activity change, negative = inhibition [2] -13.6% | activity, negative = inhibition [3] 1.53%

COc1c(C)c2c(c(O)c1C/C=C(\C)CCC(=O)O)C(=O)OC2
inactive: activity change, negative = inhibition [1] 6.58% | activity change, negative = inhibition [2] -1.42% | activity, negative = inhibition [3] 8.02% | outcome [6]
active: Potency [5] 31.6 µM

CCC(C(=O)OCCN(CC)CC)c1ccccc1 (stereo not drawn)
inactive: activity change, negative = inhibition [1] 1.42% | activity, negative = inhibition [3] 2.13% | Potency [4] > 20.6 µM
active: activity change, negative = inhibition [2] -83.4%

NCCCC[C@H](N[C@@H](CCc1ccccc1)C(=O)O)C(=O)N1CCC[C@H]1C(=O)O
inactive: activity change, negative = inhibition [1] 3.25% | activity change, negative = inhibition [2] -2.99% | activity, negative = inhibition [3] 4.58% | Potency [4] > 20.6 µM | Potency [7] > 20.6 µM | outcome [6]

CC(=O)N(O)CCCCCNC(=O)CCC(=O)N(O)CCCCCNC(=O)CCC(=O)N(O)CCCCCN
inactive: activity change, negative = inhibition [1] -6.04% | Potency [5] | activity, negative = inhibition [3] 10.3% | Potency [4] > 20.6 µM | Potency [7] > 20.6 µM | outcome [6]

CC(C)(Oc1ccc(Cl)cc1)C(=O)O
inactive: activity change, negative = inhibition [1] -0.859% | activity change, negative = inhibition [2] 15.7% | activity, negative = inhibition [3] -4.02% | Potency [4] > 20.6 µM and > 46 µM | Potency [7] > 20.6 µM and > 46 µM | outcome [6]

CN(C)/N=N/c1nc[nH]c1C(N)=O
active: Potency [15] 25.1 µM
inactive: Potency [8] > 92 µM | Potency [9] > 92 µM | Potency [10] > 92 µM | Potency [11] > 92 µM | Potency [12] > 92 µM | outcome [6] | Potency [13] | Potency [14] | activity change, negative = cytotoxicity [16] -19.1%

O=C1OC(c2ccc(O)cc2)(c2ccc(O)cc2)c2ccccc21
inactive: Potency [8] > 92 µM | Potency [9] > 92 µM | Potency [10] > 92 µM | Potency [11] > 92 µM | Potency [12] > 92 µM | activity change, negative = inhibition [2] -4.2% | activity, negative = inhibition [3] -16.8% | outcome [6] | Potency [13] | Potency [17] | Potency [15]

CNCC[C@@H](Oc1ccccc1C)c1ccccc1
active: Potency [5] 15.8 µM
inactive: Potency [7] > 46 µM | outcome [6]

C[C@@H]1CN(CCCn2c3ccccc3c3ccccc32)C[C@H](C)N1
inactive: outcome [6]
active: Potency [5] 0.794 µM

CC(O)C(=O)O (stereo not drawn)
inactive: Potency [8] > 92 µM | Potency [18] > 92 µM | Potency [9] > 92 µM | Potency [10] > 92 µM | Potency [11] > 92 µM | Potency [12] > 92 µM | outcome [6] | Potency [13] | Potency [17] | Potency [14] | Potency [15] | Potency [19] | activity change, negative = cytotoxicity [16] -2.48%

Cc1cccc(C)c1NC(=O)CN1CCN(CCCC(c2ccc(F)cc2)c2ccc(F)cc2)CC1
inactive: activity change, negative = inhibition [1] 4.39% | activity change, negative = inhibition [2] 5.94% | activity, negative = inhibition [3] -20% | outcome [6]

CC/C(=C(/CC)c1ccc(O)cc1)c1ccc(O)cc1
active: Potency [18] 21.5 µM | activity change, negative = cytotoxicity [13] -83.5% | Potency [19] 31.6 µM
inactive: Potency [8] > 92 µM | Potency [10] > 92 µM | Potency [11] > 92 µM | outcome [6]

CCCCCCC[N+](CC)(CC)CCCCc1ccc(Cl)cc1
inactive: activity, negative = inhibition [3] -5.02% | Potency [4] > 20.6 µM | Potency [7] > 20.6 µM | outcome [6]

CN1CCC(=C2c3ccccc3Sc3ccccc32)CC1
inactive: Potency [5] | activity, negative = inhibition [3] -4.56% | Potency [4] > 20.6 µM | Potency [7] > 20.6 µM | outcome [6]
active: activity change, negative = inhibition [2] -31.6%

CN=C(NC#N)NCCSCc1csc(N=C(N)N)n1
inactive: Potency [4] > 46 µM | Potency [7] > 46 µM

CC(=O)c1ccc2c(c1)N(CCCN1CCC(CCO)CC1)c1ccccc1S2
inactive: activity change, negative = inhibition [1] 4.33% | activity, negative = inhibition [3] 9.61% | Potency [4] > 20.6 µM | Potency [7] > 20.6 µM | outcome [6]

CN(C)CCOc1ccccc1Cc1ccccc1
inactive: activity change, negative = inhibition [1] 16.9% | activity, negative = inhibition [3] -3.49%

C[C@]12CC[C@@H]3c4ccc(O)cc4CC[C@H]3[C@@H]1CC[C@@H]2O
active: Potency [18] 25.8 µM
inactive: Potency [8] > 92 µM | Potency [10] > 92 µM | Potency [11] > 92 µM | outcome [6] | Potency [13] | Potency [14]

C=CCc1ccc(O)c(OC)c1
inactive: Potency [8] > 92 µM | Potency [18] > 92 µM | Potency [9] > 92 µM | Potency [10] > 92 µM | Potency [11] > 92 µM | Potency [12] > 92 µM | outcome [6] | Potency [13] | Potency [17] | Potency [14] | Potency [15] | Potency [19] | activity change, negative = cytotoxicity [16] 5.39%
